# Hits are enriched below; roughly 11% of the tested compounds scored in any of these assays.
# 3T3 cytotox – kills NIH 3T3 cells; Potency, µM (doses to about 96.7 µM), for the others: at the top dose activity change, negative = cytotoxicity, actives largely listed as inhibitors; actives 4.3% (n = 94,000); NIH 3T3 viability, CellTiter-Glo ATP luminescence, 48-72 h; AID 1345082; note: nearly all actives have a fitted effect of over 55% in size
#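 NIH 3T3 cells at 400 cells/well received 23 nL of compound by pintool and were incubated 48 or 72 h at 37 °C. Viability was read as ATP-coupled CellTiter-Glo luminescence.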
# FLuc inh – Photinus pyralis luciferase inhibition; Potency, µM (doses to about 115 µM), hits mostly inhibitors; P08659; purified P. pyralis luciferase, luminescence, biochemical; AID 1347043; actives 2.5% (n = 76,000); note: nearly all actives have a fitted effect of over 65% in size
#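 Purified 10nM P. pyralis luciferase with 10uM D-luciferin and 10uM ATP in 50mM Tris acetate pH 7.5, 10mM Mg acetate, 0.01% Tween-20, 0.05% BSA. qHTS titration; luminescence read by CCD imager.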
# hNpr1 antagonist – human Npr1 receptor antagonism; P16066; HEK293 hNpr1 GloSensor cGMP, ANP-stimulated luminescence; Potency, µM (titrated, usually from 46.3 µM), for inactives: at the top dose activity change, negative = inhibition, actives largely listed as inhibitors; actives 1.6% (n = 76,000); AID 1347048; calls by dose curve; note: nearly all actives have a fitted effect of over 60% in size
# Target sequence (P16066 whole entry, looked up): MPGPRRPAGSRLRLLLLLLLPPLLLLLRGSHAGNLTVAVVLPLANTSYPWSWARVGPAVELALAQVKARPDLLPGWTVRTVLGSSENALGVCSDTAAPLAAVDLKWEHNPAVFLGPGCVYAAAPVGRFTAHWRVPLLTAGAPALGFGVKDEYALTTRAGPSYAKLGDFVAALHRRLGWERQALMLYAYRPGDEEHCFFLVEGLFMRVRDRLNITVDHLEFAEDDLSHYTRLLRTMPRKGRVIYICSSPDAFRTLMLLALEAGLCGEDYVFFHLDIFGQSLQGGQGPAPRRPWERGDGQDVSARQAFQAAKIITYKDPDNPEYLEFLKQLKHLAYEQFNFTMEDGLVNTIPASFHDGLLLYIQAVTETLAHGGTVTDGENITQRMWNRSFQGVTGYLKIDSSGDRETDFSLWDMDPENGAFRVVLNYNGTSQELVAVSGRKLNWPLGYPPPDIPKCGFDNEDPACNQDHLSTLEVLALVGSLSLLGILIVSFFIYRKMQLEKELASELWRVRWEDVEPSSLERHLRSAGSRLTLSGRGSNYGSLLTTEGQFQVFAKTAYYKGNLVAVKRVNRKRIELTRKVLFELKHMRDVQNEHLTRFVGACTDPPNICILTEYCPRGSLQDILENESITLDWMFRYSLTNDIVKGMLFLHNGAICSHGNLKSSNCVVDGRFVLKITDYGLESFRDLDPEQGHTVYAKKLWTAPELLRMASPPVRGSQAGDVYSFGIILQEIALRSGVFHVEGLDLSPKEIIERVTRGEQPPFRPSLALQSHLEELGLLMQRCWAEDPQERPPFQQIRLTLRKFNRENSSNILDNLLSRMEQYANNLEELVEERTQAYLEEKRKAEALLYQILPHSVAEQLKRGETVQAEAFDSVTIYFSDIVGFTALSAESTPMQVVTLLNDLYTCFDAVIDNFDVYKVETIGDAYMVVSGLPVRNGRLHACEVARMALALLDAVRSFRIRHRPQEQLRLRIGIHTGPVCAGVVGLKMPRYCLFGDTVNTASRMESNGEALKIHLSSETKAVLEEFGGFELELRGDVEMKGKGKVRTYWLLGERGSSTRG
#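 HEK293 cells stably expressing human Npr1 and cGMP GloSensor pGS-40F, loaded 2 h with 2% GloSensor reagent, given compound 30 min at room temperature. Luminescence read before and 20 min after 0.1 nM hNppA.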
# HEK cytotox – cytotoxic compounds in HEK 293 cells. actives 6.6% (n = 94,000). Potency, µM (doses to about 115 µM), inactives show at the top dose activity change, negative = cytotoxicity, hits mostly inhibitors. AID 1345083. HEK 293 viability, ATP luminescence (CellTiter-Glo), 48-72 h; note: nearly all actives have a fitted effect of over 60% in size
#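 250 HEK 293 cells/well; compound by pintool; incubated 48 or 72 hr at 37 degree Celsius; CellTiter-Glo added, 10 min RT, luminescence imaged.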
# Active calls of the source: *; i = inactive; ? = inconclusive; / = not tested or not shown; [ ] = remark or other dose. Unless noted, calls come from the whole dose curve; as a rule, active = well fitted curve in the direction sought with a large enough effect; inconclusive = small, poorly fitted or top-dose-only effect, or another doubt; inactive = no such curve, though single readings can be large; an effect the other way counts as inactive or inconclusive. % is set by controls: 0 for no effect and ±100 for the full control effect; potency is the fitted concentration of half-maximal effect.
SMILES,3T3 cytotox,FLuc inh,hNpr1 antagonist,HEK cytotox
O=C(NC1CC1)c1ccc2nnc(CC3CC3)n2c1,-10%[138 µM],/,/,2%[172 µM]
O=C(Nc1cc(-c2ccccn2)nn1-c1ccccc1)c1ccccc1Cl,-20%,/,/,?
Cc1ccc(CNC(=O)C2CCc3nc(N4CCN(C(=O)C(C)C)CC4)sc3C2)o1 (centres undefined),-17%,i,-4%,79µM*
c1ccc(-c2nc(-c3ccc(OC4CNC4)cc3)no2)cc1,16µM*,4µM*,?,?
c1cncc(-c2cc(-c3cccc4cc[nH]c34)cn3cncc23)c1,?,i,-23%[70.6 µM],?
CCNc1ncnc2sc3c(c12)CCN(S(=O)(=O)c1ccccc1)C3,-23%,i,3%,0%
COc1ccccc1CNC[C@H]1O[C@H](Cc2cc(CN(C)Cc3ccccc3)on2)CC[C@@H]1O,-25%,i,3%,?
O=S(=O)(O)c1ccc(-c2ncc[nH]2)cc1,-3%[138 µM],/,/,i
Cn1ncc2c(C(=O)NCc3cccc(Cl)c3)cc(-c3ccsc3)nc21,16µM*,/,/,32µM*
O=C1CCCCN1CCNc1ccc(-c2nc(-c3ccccc3F)no2)cn1,?,14µM*,-29%,?
Cc1ccc(-n2c(C3CCN(C(=O)c4ccc(F)c(F)c4)CC3)n[nH]c2=O)cc1,10µM*,i,2%,12%
COc1ccc(CCNC(=O)c2ccc3oc(-c4ccnc(Cl)c4)nc3c2)cc1,-31%,/,/,-15%
O=C(Nc1ccc(F)cc1)c1cc(-c2ccc[nH]2)n[nH]1,-28%,5µM*,-3%,-23%
CN1c2cc(C(=O)Nc3cccc(OC(F)(F)F)c3)ccc2C(=O)N2CCCCC21 (centres undefined),?,?,?,18µM*
O=C(NCCCc1ccccc1)c1nc2sccn2c1-c1cccc(C(F)(F)F)c1,?,/,/,50µM*
CCOC(=O)c1cc2cc(NC(=O)C3=CC(C)(C)Oc4ccc(OC)cc43)ccc2o1,?,/,/,45µM*
Cc1cccc(-c2cccc(CN3CCCC(C(=O)NCCCc4ccccc4)C3)c2)c1 (centres undefined),40µM*,/,/,45µM*
CCCNC(=O)C(C)(C)Oc1nn(Cc2ccccc2)c2ccc(COC)cc12,?,i,-5%[70.6 µM],?
Cc1nc2c(NC(=O)Nc3cccc(C(F)(F)F)c3)cccn2n1,?,?,-24%,35µM*
CC(=O)NC1CCN(C(=O)c2ccc(-c3ncccc3C#N)cc2)CC1,-28%,/,/,-23%
O=C1[C@@H]2C[C@@H](O)CN2C2(CN(Cc3ccccn3)C2)C(=O)N1Cc1ccccc1F,-4%[174 µM],i,-1%[70.6 µM],-3%[172 µM]
Cn1ncc2c(C(=O)NC3CCC3)cc(-c3cccc(C(F)(F)F)c3)nc21,-4%,/,/,3%
CCc1cccc(NC(=O)Cn2c(-c3ccc(Cl)cc3)nc(C)c(CCO)c2=O)c1,-23%,i,-17%,?
Cc1nc(CN2C[C@H](C(=O)Nc3ccc(F)cc3)C[C@@H]2c2ccc(F)cc2)cs1,100µM*,i,-1%[70.6 µM],100µM*
O=C(CC1CCCC1)N1CC[C@@H]2COCCN(Cc3ccccc3)[C@@H]2C1,-28%,i,-2%,79µM*
SMILES,3T3 cytotox,FLuc inh,hNpr1 antagonist,HEK cytotox
O=C(NC1CC1)C1(F)CCN(S(=O)(=O)c2ccccc2)CC1,-31%,/,/,?
O=C(NCC(F)(F)F)C1CCCCN1Cc1ccc(-c2cccs2)cc1 (centres undefined),-2%,/,/,-6%
CN(C)c1cccc(C(=O)Nc2cccc(-c3nnc4n3CCCC4)c2)c1,-27%,?,-4%,?
COC(=O)N(C)Cc1ccc(-c2ccccc2)cc1,?,?,-5%[70.6 µM],?
COc1cccc(-c2ccc(C(=O)N3CCC(N[S+](=O)([O-])c4cccs4)CC3)cc2)c1,16µM*,/,/,18µM*
N#Cc1ccc(C2c3nc[nH]c3CCN2Cc2ccc3ccccc3n2)cc1 (centres undefined),?,i,2%,?
CC(C)COC(=O)N1C[C@@H](CO)[C@@H]2Oc3c(F)cccc3[C@@H]21,32µM*,/,/,?
O=C(CC1CCN(S(=O)(=O)c2ccc(F)cc2)C1)NCc1ccccc1 (centres undefined),-8%,i,0%,?
COc1ccc(CC(=O)NC2CCCN(c3cc(-c4ccc(OC)cc4)[nH]n3)C2)cc1 (centres undefined),1%,i,0%,5%
Cc1ccc2[nH]c(=O)c(CCC(=O)NC3CCN(Cc4ccccc4)CC3)cc2c1,-7%,i,10%,-27%
C[C@H](C(=O)N1Cc2ccccc2CC2(CCN(C)CC2)C1)c1ccccc1,-29%,/,/,?
CC1(c2ccccc2)N(Cc2ccccc2)C(=O)OC12CCN(Cc1c[nH]c3ccccc13)CC2 (centres undefined),22µM*,i,?,28µM*
CCc1nn(-c2ccc(OC)cc2)c(Oc2ccccc2F)c1CCC(=O)N1CCSCC1,45µM*,i,-10%,32µM*
c1cc(-c2cc3c(ccn3Cc3ccncc3)c(N3CCOCC3)n2)cc(N2CCOCC2)c1,32µM*,i,-2%,?
O=C(Nc1ccc(Oc2ccccc2)cc1)N[C@H]1CO[C@H]2[C@@H]1OC[C@H]2OC(=O)Nc1cccc2ccccc12,?,i,?,18µM*
CN(C)C(=O)c1ccnc(-c2nnc3ccc(NC4CCCCC4)nn23)c1,?,i,4%[70.6 µM],1%[172 µM]
CO[C@H]1C(=O)N(C(C)C)[C@H]1C1CCN(S(=O)(=O)c2cccc3cccnc23)CC1,-12%,/,/,-2%
O=C(COc1ccc(Cl)cc1Cl)N1CCCCC1c1ccccn1 (centres undefined),?,?,?,45µM*
COc1ccc(NC(=O)N2CCc3c(C(=O)NCCCN(C)C)cccc32)cc1,-5%,35µM*,-1%,-7%
COc1ccc(N2Cc3c(ncnc3N3CCC(Cc4ccccc4)CC3)N(C)CC2=O)cc1,?,i,-6%,?

# High-throughput results deposited in PubChem BioAssay by National Center for Advancing Translational Sciences (NCATS).
